{"source": "ChEMBL document CHEMBL1961873", "about": "“Compounds: GSK PKIS; Assays: Nanosyn kinase panel” (2012);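 note: values are mean inhibition from the GSK PKIS screen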"}
{"molecular_target": "MAP kinase-activated protein kinase 2 (Homo sapiens) (UniProt P49137)", "sequence (P49137 whole entry, looked up)": "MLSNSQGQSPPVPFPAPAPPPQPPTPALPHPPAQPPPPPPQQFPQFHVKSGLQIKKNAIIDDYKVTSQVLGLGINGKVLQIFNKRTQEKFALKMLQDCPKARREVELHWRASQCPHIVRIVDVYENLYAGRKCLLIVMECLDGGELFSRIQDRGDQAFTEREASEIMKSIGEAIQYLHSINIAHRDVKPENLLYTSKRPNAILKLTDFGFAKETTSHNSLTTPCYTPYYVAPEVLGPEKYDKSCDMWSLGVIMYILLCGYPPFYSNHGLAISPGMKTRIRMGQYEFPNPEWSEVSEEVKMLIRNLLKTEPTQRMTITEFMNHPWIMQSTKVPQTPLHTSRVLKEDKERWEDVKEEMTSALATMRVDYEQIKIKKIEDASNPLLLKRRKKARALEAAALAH", "details": "at 1 µM", "units": {"inhibition": "%"}}
{"smiles": "O=C(Nc1n[nH]c2cc(-c3ccccc3)ccc12)C1CC1", "inhibition": 2.8}
{"smiles": "Cc1ccc(C(=O)NC2CCC2)cc1-c1ccc(C(=O)NCC2CC2)cc1", "inhibition": 0.94}
{"smiles": "O=C(Nc1n[nH]c2cc(-c3cc(F)ccc3F)ccc12)C1CC1", "inhibition": 1.03}
{"smiles": "CNC(=O)c1cncc(/C=C/c2c(C)cccc2C)c1", "inhibition": -0.68}
{"smiles": "O=C(Nc1n[nH]c2nc(-c3ccc(O)cc3)c(Br)cc12)C1CC1", "inhibition": 2.69}
{"smiles": "NS(=O)(=O)c1ccc(N/N=C2\\C(=O)Nc3ccc(-c4cnco4)cc32)cc1", "inhibition": 0.18}
{"smiles": "Fc1ccc(-c2ncn(CCCN3CCOCC3)c2-c2ccncc2)cc1", "inhibition": -0.32}
{"smiles": "C[C@@H](Oc1cc(-n2cnc3ccc(OCC4CCN(C)CC4)cc32)sc1C(N)=O)c1ccccc1Cl", "inhibition": 4.06}
{"smiles": "CCc1ccc(Oc2nccc(-c3c(-c4ccc(F)cc4)ncn3C3CCNCC3)n2)cc1", "inhibition": 3.67}
{"smiles": "COc1cccc(/C=N/Nc2ncnc3c2cnn3-c2cccc(OC)c2)c1", "inhibition": 2.31}
{"smiles": "COc1ccc2cc(-c3c(-c4ccncc4)nc(-c4ccc(S(C)(=O)=O)cc4C)n3C)ccc2c1", "inhibition": -1.32}
{"smiles": "CS(=O)(=O)CCNCc1ccc(-c2ccc3ncnc(Nc4ccc(OCc5ccccc5)c(Br)c4)c3c2)o1", "inhibition": 0.14}
{"smiles": "Fc1ccc(-c2ncn(C3CCNCC3)c2-c2ccnc(Oc3ccc(Oc4ccccc4)cc3)n2)cc1", "inhibition": 7.84}
{"smiles": "O=C1Nc2ccc(I)cc2C1=Cc1cc(Br)c(O)c(Br)c1", "inhibition": 4.08}
{"smiles": "COc1cc(Nc2ncc3c(C)nc(-c4cccc(Oc5ccccc5)c4)n3n2)cc(OC)c1OC", "inhibition": 3.35}
{"smiles": "CN1CCN(CCCNc2nc3ccc(Oc4ccc(NC(=O)Nc5cc(C(F)(F)F)ccc5F)cc4)cc3[nH]2)CC1", "inhibition": -0.49}
